# Source: PMC7862700, “An all-to-all approach to the identification of sequence-specific readers for epigenetic DNA modifications on cytosine”
# Key:
# Assay in all cases: DAPPL (digital affinity profiling via proximity ligation, sequencing); 10 mM Tris-HCl pH 7.5, 50 mM NaCl, 1 mM DTT, 4% glycerol, room temperature, 30 min; GST-TFs on glutathione beads, 16-mer random dsDNA library, 0.1% formaldehyde crosslink after washing; high values mean tight binding
# FLI1 = target: T1, FLI1 (Homo sapiens, UniProt Q01543 1-452); details: protein: recombinant; tags: N-terminal GST; dsDNA, one strand shown
# T1 sequence: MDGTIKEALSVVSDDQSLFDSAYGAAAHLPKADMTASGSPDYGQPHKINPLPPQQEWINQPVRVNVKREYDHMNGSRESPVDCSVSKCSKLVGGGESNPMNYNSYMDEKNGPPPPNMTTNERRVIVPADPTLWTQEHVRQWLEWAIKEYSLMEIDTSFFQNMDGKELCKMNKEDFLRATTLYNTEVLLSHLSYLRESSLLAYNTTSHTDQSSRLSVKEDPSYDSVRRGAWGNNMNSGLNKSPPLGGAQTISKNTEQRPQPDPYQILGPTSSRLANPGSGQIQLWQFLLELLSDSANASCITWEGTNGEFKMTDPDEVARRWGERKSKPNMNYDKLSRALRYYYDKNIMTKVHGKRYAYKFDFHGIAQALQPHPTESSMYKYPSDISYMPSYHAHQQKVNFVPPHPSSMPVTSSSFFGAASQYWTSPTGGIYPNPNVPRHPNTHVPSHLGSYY
# In short: (§1)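 After expression in yeast as GST fusions, human transcription factors were bound to glutathione beads, DNA-barcoded and mixed with a tag-only sample. The pools were incubated with 200 nmole of a 16-mer random double-stranded DNA library in Tris/NaCl/DTT/glycerol buffer (30 min, room temperature), washed and crosslinked with 0.1% formaldehyde. Proximity ligation with BsaI/T4 ligase ran for 1 h at 37 °C, before PCR amplification and sequencing on an Illumina NextSeq500. Binding signal is a hexamer's read frequency for a factor divided by its frequency for the tag-only sample.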
# ELK1 = target: T2, ELK1 (Homo sapiens, UniProt P19419 1-428); details: protein: recombinant; tags: N-terminal GST; dsDNA, one strand shown
# T2 sequence: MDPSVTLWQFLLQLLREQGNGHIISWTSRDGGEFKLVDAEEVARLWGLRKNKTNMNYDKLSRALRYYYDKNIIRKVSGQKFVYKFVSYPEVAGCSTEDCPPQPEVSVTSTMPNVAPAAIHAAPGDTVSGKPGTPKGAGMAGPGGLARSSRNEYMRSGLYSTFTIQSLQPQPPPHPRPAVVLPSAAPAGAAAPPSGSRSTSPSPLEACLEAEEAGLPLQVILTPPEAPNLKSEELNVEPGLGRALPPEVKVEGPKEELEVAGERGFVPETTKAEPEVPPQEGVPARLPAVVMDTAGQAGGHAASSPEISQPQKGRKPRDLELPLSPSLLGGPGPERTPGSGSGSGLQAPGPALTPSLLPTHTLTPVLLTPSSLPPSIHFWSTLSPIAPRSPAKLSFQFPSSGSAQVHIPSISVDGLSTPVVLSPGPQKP
# In short: as §1
# GABPA = target: T3, GABPA (Homo sapiens, UniProt Q06546 1-454); details: protein: recombinant; tags: N-terminal GST; dsDNA, one strand shown
# T3 sequence: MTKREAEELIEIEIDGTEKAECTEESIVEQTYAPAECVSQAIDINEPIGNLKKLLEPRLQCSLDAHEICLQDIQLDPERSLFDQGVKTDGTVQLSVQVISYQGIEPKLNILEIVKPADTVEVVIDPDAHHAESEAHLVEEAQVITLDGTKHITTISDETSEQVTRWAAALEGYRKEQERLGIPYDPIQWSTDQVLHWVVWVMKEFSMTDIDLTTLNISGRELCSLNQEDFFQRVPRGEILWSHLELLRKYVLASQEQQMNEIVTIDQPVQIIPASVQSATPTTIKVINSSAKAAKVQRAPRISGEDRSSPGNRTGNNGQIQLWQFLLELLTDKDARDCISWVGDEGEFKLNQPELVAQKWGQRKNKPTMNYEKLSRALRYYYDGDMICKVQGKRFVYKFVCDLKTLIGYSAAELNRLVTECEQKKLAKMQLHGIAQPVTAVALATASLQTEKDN
# In short: as §1
# ERG = target: T4, ERG (Homo sapiens, UniProt P11308 1-479); details: protein: recombinant; tags: N-terminal GST; dsDNA, one strand shown
# T4 sequence: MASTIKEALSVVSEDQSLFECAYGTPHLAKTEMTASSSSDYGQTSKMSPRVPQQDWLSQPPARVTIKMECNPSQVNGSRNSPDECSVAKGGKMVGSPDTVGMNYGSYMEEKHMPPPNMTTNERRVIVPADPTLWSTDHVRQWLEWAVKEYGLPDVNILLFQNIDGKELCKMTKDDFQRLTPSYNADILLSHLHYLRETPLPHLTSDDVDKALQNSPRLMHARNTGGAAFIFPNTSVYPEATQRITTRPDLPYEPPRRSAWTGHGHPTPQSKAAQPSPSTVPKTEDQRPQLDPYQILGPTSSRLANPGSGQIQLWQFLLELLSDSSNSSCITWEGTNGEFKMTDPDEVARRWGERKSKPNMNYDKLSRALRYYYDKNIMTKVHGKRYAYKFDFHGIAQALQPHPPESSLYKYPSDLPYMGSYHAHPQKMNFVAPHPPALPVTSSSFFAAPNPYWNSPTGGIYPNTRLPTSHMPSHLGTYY
# In short: as §1
# ELF1 = ELF1 (Homo sapiens, UniProt P32519 1-619); details: protein: recombinant; tags: N-terminal GST; dsDNA, one strand shown
# Sequence of ELF1 (P32519 whole entry): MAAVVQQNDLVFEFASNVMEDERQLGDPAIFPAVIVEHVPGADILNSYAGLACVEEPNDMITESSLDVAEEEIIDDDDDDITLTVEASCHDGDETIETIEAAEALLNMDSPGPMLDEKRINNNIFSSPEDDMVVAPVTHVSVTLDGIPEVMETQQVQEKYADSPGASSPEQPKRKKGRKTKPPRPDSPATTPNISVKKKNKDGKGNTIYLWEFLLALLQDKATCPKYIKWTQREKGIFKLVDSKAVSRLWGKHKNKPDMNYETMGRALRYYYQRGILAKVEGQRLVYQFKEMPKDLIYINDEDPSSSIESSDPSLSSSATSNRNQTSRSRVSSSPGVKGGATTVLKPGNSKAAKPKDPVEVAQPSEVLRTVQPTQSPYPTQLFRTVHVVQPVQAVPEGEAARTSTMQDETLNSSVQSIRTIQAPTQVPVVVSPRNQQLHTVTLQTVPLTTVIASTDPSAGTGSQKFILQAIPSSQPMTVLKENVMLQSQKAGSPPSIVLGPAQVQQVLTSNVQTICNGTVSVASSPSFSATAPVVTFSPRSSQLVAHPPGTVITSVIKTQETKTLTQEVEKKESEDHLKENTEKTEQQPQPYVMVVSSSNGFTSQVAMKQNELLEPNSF
# In short: as §1
# EHF = target: T5, EHF (Homo sapiens, UniProt Q9NZC4 1-300); details: protein: recombinant; tags: N-terminal GST; dsDNA, one strand shown
# T5 sequence: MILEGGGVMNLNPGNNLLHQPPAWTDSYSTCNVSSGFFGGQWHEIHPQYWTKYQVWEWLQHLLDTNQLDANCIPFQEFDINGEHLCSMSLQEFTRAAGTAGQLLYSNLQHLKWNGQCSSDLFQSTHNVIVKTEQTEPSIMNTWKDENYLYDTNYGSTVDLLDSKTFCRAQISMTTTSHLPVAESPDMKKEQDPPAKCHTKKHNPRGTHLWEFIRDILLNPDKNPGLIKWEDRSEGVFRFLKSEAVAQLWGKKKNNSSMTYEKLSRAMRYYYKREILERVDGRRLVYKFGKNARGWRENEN
# In short: as §1
# SPI1 = SPI1 (Homo sapiens, UniProt P17947 1-270); details: protein: recombinant; tags: N-terminal GST; dsDNA, one strand shown
# In short: as §1
# SPIB = SPIB (Homo sapiens, UniProt Q01892 1-262); details: protein: recombinant; tags: N-terminal GST; dsDNA, one strand shown
# Sequence of SPIB (Q01892 whole entry): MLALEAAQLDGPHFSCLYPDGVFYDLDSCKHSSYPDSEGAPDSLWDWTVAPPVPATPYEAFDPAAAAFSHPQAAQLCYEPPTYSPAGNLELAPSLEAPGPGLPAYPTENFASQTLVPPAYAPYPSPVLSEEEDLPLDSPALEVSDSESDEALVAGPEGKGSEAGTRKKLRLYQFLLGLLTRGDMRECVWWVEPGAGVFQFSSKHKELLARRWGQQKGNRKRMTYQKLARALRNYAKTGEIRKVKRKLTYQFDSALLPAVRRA
# In short: as §1
# ELK3 = target: T6, ELK3 (Homo sapiens, UniProt P41970 1-407); details: protein: recombinant; tags: N-terminal GST; dsDNA, one strand shown
# T6 sequence: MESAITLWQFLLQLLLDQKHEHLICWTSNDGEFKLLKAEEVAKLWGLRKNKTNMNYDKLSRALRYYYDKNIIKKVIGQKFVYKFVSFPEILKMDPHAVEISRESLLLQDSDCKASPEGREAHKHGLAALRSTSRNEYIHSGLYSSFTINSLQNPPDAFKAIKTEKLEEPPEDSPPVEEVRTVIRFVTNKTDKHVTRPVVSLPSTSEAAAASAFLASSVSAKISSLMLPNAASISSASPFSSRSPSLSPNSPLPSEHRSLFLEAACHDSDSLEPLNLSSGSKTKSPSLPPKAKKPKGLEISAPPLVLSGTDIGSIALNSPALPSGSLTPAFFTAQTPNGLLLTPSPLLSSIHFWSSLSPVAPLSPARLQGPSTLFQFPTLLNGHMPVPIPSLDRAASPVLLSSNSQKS
# In short: as §1
# FEV = target: T7, FEV (Homo sapiens, UniProt Q99581 1-238); details: protein: recombinant; tags: N-terminal GST; dsDNA, one strand shown
# T7 sequence: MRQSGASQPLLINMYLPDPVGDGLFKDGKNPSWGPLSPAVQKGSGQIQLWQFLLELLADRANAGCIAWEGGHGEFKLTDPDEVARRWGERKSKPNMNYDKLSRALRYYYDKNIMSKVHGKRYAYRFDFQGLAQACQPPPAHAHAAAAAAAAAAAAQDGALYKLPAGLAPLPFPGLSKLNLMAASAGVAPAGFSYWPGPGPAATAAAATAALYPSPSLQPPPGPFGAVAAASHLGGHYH
# In short: as §1
# ETV5 = ETV5 (Homo sapiens, UniProt P41161 1-510); details: protein: recombinant; tags: N-terminal GST; dsDNA, one strand shown
# Sequence of ETV5 (P41161 whole entry): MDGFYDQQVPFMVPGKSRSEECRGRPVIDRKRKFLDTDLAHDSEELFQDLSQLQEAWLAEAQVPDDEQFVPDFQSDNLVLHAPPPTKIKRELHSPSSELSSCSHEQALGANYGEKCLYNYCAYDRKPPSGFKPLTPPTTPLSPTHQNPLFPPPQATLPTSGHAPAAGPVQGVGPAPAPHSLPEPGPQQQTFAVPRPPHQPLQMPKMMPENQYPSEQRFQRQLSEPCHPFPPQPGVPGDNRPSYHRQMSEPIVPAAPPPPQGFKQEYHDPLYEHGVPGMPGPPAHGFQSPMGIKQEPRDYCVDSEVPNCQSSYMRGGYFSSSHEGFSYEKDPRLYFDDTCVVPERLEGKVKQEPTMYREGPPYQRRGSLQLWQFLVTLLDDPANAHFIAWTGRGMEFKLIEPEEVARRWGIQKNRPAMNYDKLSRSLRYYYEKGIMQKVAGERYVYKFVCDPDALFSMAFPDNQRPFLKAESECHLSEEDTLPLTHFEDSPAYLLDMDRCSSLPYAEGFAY
# In short: as §1
# HSF1 = HSF1 (Homo sapiens, UniProt Q00613 1-529); details: protein: recombinant; tags: N-terminal GST; chain copies: 3; dsDNA, one strand shown
# Sequence of HSF1 (Q00613 whole entry): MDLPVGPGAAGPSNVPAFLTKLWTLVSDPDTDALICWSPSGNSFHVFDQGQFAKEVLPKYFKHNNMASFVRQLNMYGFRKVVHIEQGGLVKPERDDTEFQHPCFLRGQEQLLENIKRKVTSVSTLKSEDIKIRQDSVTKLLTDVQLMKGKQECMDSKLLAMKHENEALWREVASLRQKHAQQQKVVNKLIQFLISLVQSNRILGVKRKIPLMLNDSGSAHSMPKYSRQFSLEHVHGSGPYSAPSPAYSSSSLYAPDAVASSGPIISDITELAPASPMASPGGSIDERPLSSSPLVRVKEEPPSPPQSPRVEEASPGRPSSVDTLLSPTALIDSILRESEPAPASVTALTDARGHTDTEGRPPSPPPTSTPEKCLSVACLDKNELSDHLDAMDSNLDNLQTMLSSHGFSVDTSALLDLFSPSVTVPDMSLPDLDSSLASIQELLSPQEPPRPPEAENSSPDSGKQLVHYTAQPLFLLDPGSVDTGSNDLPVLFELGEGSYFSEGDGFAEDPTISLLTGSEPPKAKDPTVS
# In short: as §1
# SPIC = target: T8, SPIC (Homo sapiens, UniProt Q8N5J4 1-248); details: protein: recombinant; tags: N-terminal GST; dsDNA, one strand shown
# T8 sequence: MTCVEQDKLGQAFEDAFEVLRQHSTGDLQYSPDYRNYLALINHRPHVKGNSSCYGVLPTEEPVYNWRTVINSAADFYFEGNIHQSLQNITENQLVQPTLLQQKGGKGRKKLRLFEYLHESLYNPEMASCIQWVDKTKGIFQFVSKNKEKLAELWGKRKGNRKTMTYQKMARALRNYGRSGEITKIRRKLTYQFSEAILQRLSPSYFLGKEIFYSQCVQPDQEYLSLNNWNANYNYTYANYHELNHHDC
# In short: as §1
# ELF4 = ELF4 (Homo sapiens, UniProt Q99607 1-663); details: protein: recombinant; tags: N-terminal GST; dsDNA, one strand shown
# Sequence of ELF4 (Q99607 whole entry): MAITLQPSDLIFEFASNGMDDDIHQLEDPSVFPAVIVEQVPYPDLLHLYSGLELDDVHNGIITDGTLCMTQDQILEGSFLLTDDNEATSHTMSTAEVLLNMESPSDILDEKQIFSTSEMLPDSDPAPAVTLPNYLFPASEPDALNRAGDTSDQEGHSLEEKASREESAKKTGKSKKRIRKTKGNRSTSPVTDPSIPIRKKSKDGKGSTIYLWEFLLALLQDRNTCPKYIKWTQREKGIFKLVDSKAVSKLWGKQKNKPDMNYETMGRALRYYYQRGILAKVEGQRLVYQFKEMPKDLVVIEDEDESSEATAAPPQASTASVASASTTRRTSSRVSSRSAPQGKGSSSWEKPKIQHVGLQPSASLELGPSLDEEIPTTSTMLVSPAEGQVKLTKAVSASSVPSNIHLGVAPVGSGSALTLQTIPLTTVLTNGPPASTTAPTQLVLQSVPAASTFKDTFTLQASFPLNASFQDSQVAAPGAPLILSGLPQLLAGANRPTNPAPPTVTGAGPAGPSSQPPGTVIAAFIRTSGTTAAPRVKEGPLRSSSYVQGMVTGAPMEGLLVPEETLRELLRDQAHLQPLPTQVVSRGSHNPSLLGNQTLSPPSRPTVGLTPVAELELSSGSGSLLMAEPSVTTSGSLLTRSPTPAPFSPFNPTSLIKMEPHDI
# In short: as §1
# ELK4 = target: T9, ELK4 (Homo sapiens, UniProt P28324-2 1-405); details: protein: recombinant; tags: N-terminal GST; dsDNA, one strand shown
# T9 sequence: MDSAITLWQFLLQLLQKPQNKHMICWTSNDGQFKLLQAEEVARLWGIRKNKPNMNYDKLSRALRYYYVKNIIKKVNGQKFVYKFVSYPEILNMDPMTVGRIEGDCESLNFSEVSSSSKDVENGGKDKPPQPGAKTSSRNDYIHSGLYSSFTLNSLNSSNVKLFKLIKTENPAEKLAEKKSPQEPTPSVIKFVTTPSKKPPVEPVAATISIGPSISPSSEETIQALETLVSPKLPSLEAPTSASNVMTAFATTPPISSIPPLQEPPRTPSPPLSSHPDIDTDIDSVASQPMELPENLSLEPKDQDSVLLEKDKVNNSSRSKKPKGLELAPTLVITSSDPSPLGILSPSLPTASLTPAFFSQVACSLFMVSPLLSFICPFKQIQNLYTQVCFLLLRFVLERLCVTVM
# In short: as §1
# ETV2 = target: T10, ETV2 (Homo sapiens, UniProt O00321 1-342); details: protein: recombinant; tags: N-terminal GST; dsDNA, one strand shown
# T10 sequence: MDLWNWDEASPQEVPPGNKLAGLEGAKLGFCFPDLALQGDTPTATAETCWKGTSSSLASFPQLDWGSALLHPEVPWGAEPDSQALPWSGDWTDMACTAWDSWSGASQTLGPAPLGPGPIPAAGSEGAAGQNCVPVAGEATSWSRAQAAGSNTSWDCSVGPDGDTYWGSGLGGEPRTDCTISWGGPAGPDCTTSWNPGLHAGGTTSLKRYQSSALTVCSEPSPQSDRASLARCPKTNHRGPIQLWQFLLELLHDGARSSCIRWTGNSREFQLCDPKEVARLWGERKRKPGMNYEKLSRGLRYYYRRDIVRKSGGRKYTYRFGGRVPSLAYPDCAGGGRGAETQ
# In short: as §1
# ELF3 = target: T11, ELF3 (Homo sapiens, UniProt P78545 1-371); details: protein: recombinant; tags: N-terminal GST; dsDNA, one strand shown
# T11 sequence: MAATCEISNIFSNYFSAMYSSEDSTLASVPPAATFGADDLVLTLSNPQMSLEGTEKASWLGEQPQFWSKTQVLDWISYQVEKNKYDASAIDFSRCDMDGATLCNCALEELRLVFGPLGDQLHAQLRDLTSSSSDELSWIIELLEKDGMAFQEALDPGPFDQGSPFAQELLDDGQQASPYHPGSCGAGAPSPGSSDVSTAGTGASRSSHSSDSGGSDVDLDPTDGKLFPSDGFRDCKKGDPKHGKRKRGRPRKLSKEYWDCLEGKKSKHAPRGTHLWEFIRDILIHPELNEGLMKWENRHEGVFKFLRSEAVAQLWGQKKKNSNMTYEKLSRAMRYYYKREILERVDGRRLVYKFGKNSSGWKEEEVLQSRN
# In short: as §1
# CRX = CRX (Homo sapiens, UniProt O43186 1-299); details: protein: recombinant; tags: N-terminal GST; dsDNA, one strand shown
# Sequence of CRX (O43186 whole entry): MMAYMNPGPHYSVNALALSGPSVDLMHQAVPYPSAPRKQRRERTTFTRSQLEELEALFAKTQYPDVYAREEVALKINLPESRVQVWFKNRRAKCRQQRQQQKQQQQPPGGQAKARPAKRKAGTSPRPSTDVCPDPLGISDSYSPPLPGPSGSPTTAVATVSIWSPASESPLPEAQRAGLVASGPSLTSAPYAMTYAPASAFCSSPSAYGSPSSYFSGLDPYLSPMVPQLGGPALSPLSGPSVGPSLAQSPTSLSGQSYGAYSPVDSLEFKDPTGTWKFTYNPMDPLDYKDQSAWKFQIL
# In short: as §1
# ETV1 = ETV1 (Homo sapiens, UniProt P50549 1-477); details: protein: recombinant; tags: N-terminal GST; dsDNA, one strand shown
# Sequence of ETV1 (P50549 whole entry): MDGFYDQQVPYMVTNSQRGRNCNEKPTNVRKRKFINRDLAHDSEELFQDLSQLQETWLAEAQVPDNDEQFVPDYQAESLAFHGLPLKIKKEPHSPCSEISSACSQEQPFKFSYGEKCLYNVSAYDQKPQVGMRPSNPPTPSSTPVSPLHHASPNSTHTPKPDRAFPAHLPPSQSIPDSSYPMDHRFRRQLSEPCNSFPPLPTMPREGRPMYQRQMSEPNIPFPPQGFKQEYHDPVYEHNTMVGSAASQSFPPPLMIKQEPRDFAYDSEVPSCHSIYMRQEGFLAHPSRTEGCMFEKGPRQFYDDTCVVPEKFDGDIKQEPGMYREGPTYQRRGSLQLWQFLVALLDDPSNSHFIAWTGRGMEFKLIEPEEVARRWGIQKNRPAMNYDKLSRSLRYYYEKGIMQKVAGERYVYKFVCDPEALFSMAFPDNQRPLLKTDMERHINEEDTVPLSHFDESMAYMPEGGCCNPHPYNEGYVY
# In short: as §1
sequence,measurement,setting,value
ACGTAT,binding signal,FLI1,"1.24 fold enrichment (6-mer frequency, TF over GST control)"
same,binding signal,ELK1,"1.29 fold enrichment (6-mer frequency, TF over GST control)"
same,binding signal,GABPA,"1.21 fold enrichment (6-mer frequency, TF over GST control)"
same,binding signal,ERG,"1.17 fold enrichment (6-mer frequency, TF over GST control)"
same,binding signal,ELF1,"1.17 fold enrichment (6-mer frequency, TF over GST control)"
same,binding signal,EHF,"1.29 fold enrichment (6-mer frequency, TF over GST control)"
same,binding signal,SPI1,"1.14 fold enrichment (6-mer frequency, TF over GST control)"
same,binding signal,SPIB,"1.19 fold enrichment (6-mer frequency, TF over GST control)"
same,binding signal,ELK3,"1.42 fold enrichment (6-mer frequency, TF over GST control)"
same,binding signal,FEV,"1.2 fold enrichment (6-mer frequency, TF over GST control)"
same,binding signal,ETV5,"1.2 fold enrichment (6-mer frequency, TF over GST control)"
same,binding signal,HSF1,"1.09 fold enrichment (6-mer frequency, TF over GST control)"
same,binding signal,SPIC,"1.14 fold enrichment (6-mer frequency, TF over GST control)"
same,binding signal,ELF4,"1.27 fold enrichment (6-mer frequency, TF over GST control)"
same,binding signal,ELK4,"1.16 fold enrichment (6-mer frequency, TF over GST control)"
same,binding signal,ETV2,"1.24 fold enrichment (6-mer frequency, TF over GST control)"
same,binding signal,ELF3,"1.25 fold enrichment (6-mer frequency, TF over GST control)"
same,binding signal,CRX,"1.15 fold enrichment (6-mer frequency, TF over GST control)"
same,binding signal,ETV1,"1.32 fold enrichment (6-mer frequency, TF over GST control)"
